From PubChem BioAssay (Tox21)
A number with no mark means an inactive call. Inconclusive results are not listed. A call without a number means that no potency is given here. Activity calls are given as the source filed them. Unless noted, the call rests on the fitted dose curve; in most records, active means well fitted curve in the direction sought with a large enough effect in the repeat runs; inconclusive means weak or mixed curves; inactive means no such curve, though single readings can be large; an effect the other way counts as inactive or inconclusive.

Key:
[1] = qHTS assay to identify small molecule antagonists of the sonic hedgehog signaling (Shh) pathway (AID 1259369; calls by dose curve; further: nearly all actives have a fitted effect of over 45% in size; further: potency means the concentration at half of the fitted maximal effect)
Procedure, shortened: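 Antagonist mode: compound added to 3T3 Gli1-Luc cells followed by conditioned-medium stimulation, 24 h at 37 C, 5% CO2. Inhibition taken as loss of Gli1-driven luciferase luminescence.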

[2] = biological target: Estrogen receptor beta (Homo sapiens) (UniProt Q92731); assay: qHTS assay to identify small molecule agonists of the estrogen receptor beta (ER-beta) signaling pathway (AID 1259377; active means well fitted activation curve with a large enough effect in the signal ratio in the repeat runs, not every such curve was filed as active; the % refers to the signal ratio)
Procedure, shortened: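 qHTS in ER-beta-UAS-bla HEK293T cells: 6 hr settling, then 16 hr compound at 37C, then LiveBLAzer substrate 2 h at RT before fluorescence reading.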

[3] = qHTS assay to identify small molecule agonists of the androgen receptor (AR) signaling pathway in the presence of an antagonist - cell viability counter screen (AID 1259379);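 further: MDA-kb2 human breast cancer cells carrying an MMTV luciferase reporter; series mostly up to about 92 µM; nearly all actives have a fitted effect of over 25% in size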
Procedure, shortened: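 Cytotoxicity counter-screen run in the same wells as the nilutamide-challenged (3.0 µM final) AR agonist assay in MDA-kb2 cells. Compounds tested at 15 concentrations for 16 h, 37 °C without CO2; CellTiter-Fluor fluorescence read.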

[4] = qHTS assay to identify small molecule agonists of the estrogen receptor beta (ER-beta) signaling pathway - cell viability counter screen (AID 1259380); further: nearly all actives have a fitted effect of over 30% in size
Procedure, shortened: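 Cell viability counter screen: CellTiter-Glo luminescence (30 min, room temperature) measured in the same wells as the beta-lactamase readout, after 16 hr compound exposure at 37C of ER-beta-bla HEK293T cells in 2% charcoal-stripped FBS medium.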

[5] = biological target: Androgen receptor (Homo sapiens) (UniProt P10275); assay: qHTS assay to identify small molecule agonists of the androgen receptor (AR) signaling pathway in the presence of an antagonist (AID 1259381; calls by dose curve; further: nearly all actives have a fitted effect of over 15% in size)
Procedure, shortened: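 Agonist-mode confirmation run against 3.0 uM final nilutamide: compounds titrated at 15 concentrations onto MDA-kb2 MMTV-luciferase reporter cells. Luminescence measured with ONE-Glo following 16 hr incubation, 37C, 0% CO2.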

[6] = qHTS assay to identify small molecule antagonists of the estrogen receptor beta (ER-beta) signaling pathway - cell viability counter screen (AID 1259382);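 further: HEK293T cells carrying ER-beta-UAS-bla reporter stimulated with estradiol; series mostly up to about 92 µM; nearly all actives have a fitted effect of over 55% in size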
Procedure, shortened: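 Cytotoxicity was measured in the same wells by CellTiter-Glo luminescence after 30 min at room temperature. Cells were ER-beta-bla HEK293T in charcoal-stripped serum, given compound together with 1 nM E2 and incubated 16 h at 37C.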

[7] = biological target: Estrogen receptor (Homo sapiens) (UniProt P03372); assay: qHTS assay to identify small molecule agonists of the estrogen receptor alpha (ER-alpha) signaling pathway in the presence of an antagonist (AID 1259383; calls by dose curve; further: top concentration of the series differs between compounds; nearly all actives have a fitted effect of over 15% in size)
Procedure, shortened: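 Agonist-mode confirmation run in the presence of 10.0nM (final) ICI-182,780 antagonist. The reporter was ERE-driven luciferase in VM7Luc4E2 cells, grown in charcoal-stripped serum. Cells were exposed to 15-concentration compound series for 22hr, then ONE-Glo luminescence was read.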

[8] = qHTS assay to identify small molecule agonists or antagonists of the thyroid stimulating hormone receptor (TSHR) signaling pathway - wild type cell line counter screen (AID 1259384; calls by dose curve)
Procedure, shortened: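 Counter screen in untransfected Hek293: compounds (15-point titration, triplicate) plus phosphodiesterase inhibitor Ro20-1724 added after 18 h plating; 30 min RT. Intracellular cAMP via competitive d2/cryptate immunoassay, 1 h incubation.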

[9] = biological target: Thyrotropin receptor (Homo sapiens) (UniProt P16473); assay: qHTS assay to identify small molecule antagonists of the thyroid stimulating hormone receptor (TSHR) signaling pathway (AID 1259385; calls by dose curve; further: nearly all actives have a fitted effect of over 20% in size)
Procedure, shortened: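 Antagonist mode: compound-treated TSHR-expressing HEK293 cells were stimulated with 1.5 ng/mL TSH (final) in presence of Ro20-1724 for 30 min at RT. HTRF cAMP detection after 1 h; each compound tested at 15 concentrations, triplicate.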

[10] = qHTS assay to identify small molecule agonists of the estrogen receptor alpha (ER-alpha) signaling pathway in the presence of an antagonist - cell viability counter screen (AID 1259386); further: series mostly up to about 92 µM; nearly all actives have a fitted effect of over 30% in size
Procedure, shortened: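 Compounds tested at 15 concentrations for 22 h at 37C alongside 10.0nM (final) ICI-182,780 antagonist, in VM7Luc4E2 cells grown in phenol red-free, charcoal-stripped medium. Viability read by CellTiter-Fluor fluorescence after 1 h reagent incubation.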

[11] = biological target: Progesterone receptor (Homo sapiens) (UniProt P06401); assay: qHTS assay to identify small molecule antagonists of the progesterone receptor (PR) signaling pathway (AID 1346795; active means well fitted inhibition curve with a large enough effect in the signal ratio in the repeat runs, not every such curve was filed as active; the % refers to the signal ratio)
Procedure, shortened: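 Fluorescence intensity measured 2 hr after adding beta-lactamase FRET substrate to PR-UAS-bla HEK293T cells that had been co-treated 16 hr with compound and 1 nM R5020 (final concentration) in 2% charcoal-stripped FBS.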

[12] = qHTS assay to identify small molecule antagonists of the progesterone receptor (PR) signaling pathway - cell viability counter screen (AID 1346798); further: series mostly up to about 92 µM; nearly all actives have a fitted effect of over 50% in size
Procedure, shortened: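 CellTiter-Glo luminescence; PR-UAS-bla HEK293T, 3,000 cells/well; compound + R5020, 16 hr, 37C/5% CO2; 30 min RT before read.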

[13] = qHTS assay to identify small molecule antagonists of the TGF-beta/Smad signaling pathway - cell viability counter screen (AID 1346824); further: nearly all actives have a fitted effect of over 50% in size
Procedure, shortened: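 Cytotoxicity counter-screen run in the same wells as the beta-lactamase Smad reporter read: CellTiter-Glo luminescence after 30 min at room temperature. HEK 293T SBE-bla cells had 5 hr compound exposure at 37 C with TGF-beta1 (0.25 ng/mL stock).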

[14] = qHTS assay to identify small molecule agonists of the TGF-beta/Smad signaling pathway - cell viability counter screen (AID 1346829); further: top concentration of the series differs between compounds; nearly all actives have a fitted effect of over 45% in size
Procedure, shortened: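 Tox21 qHTS format: SBE-bla HEK 293T cells treated with DMSO-dissolved compounds for 5 hr; CellTiter-Glo luminescence after 30 min at room temperature.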

[15] = qHTS assay to identify small molecule agonists of the TGF-beta/Smad signaling pathway (AID 1346859; active means well fitted activation curve with a large enough effect in the signal ratio in the repeat runs, not every such curve was filed as active; the % refers to the signal ratio; further: series mostly up to about 77 µM)
Procedure, shortened: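 After overnight seeding, SBE-bla HEK 293T cells are dosed with compounds in DMSO and kept 5 hr at 37 C, 5% CO2. LiveBLAzer-type FRET substrate is then applied for 2 hr at room temperature.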

[16] = biological target: Thyrotropin-releasing hormone receptor (Homo sapiens) (UniProt P34981); assay: qHTS assay to identify small molecule antagonists of the thyrotropin-releasing hormone receptor (TRHR) signaling pathway (AID 1346877; active means well fitted inhibition curve with a large enough effect in the repeat runs, not every such curve was filed as active; further: series mostly up to about 51 µM)
Procedure, shortened: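 Antagonist mode: after a 5 min room-temperature compound exposure, cells were stimulated with 1 nM (final) TRH. Dye-loaded TRHR-HEK293 cells were used, and calcium-dependent fluorescence was followed for 3 min, with 15-point titrations run in triplicate.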

[17] = biological target: Thyrotropin-releasing hormone receptor (Homo sapiens) (UniProt P34981); assay: qHTS assay to identify small molecule agonists of the thyrotropin-releasing hormone receptor (TRHR) signaling pathway (AID 1346891; calls by dose curve;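 further: HEK293 cells expressing TRHR with calcium dye readout; series mostly up to about 58 µM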)
Procedure, shortened: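 Compounds were tested as agonists at 15 concentrations, in triplicate, on TRHR-Hek293 cells; calcium-sensitive dye fluorescence was recorded for 3 min following addition.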

[18] = biological target: Progesterone receptor (Homo sapiens) (UniProt P06401); assay: qHTS assay to identify small molecule agonists of the progesterone receptor (PR) signaling pathway (AID 1346784; calls by dose curve; further: nearly all actives have a fitted effect of over 30% in size)
Procedure, shortened: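 Fluorescence from LiveBLAzer B/G FRET substrate cleavage (2 hr, RT) reported PR activation in PR-UAS-bla HEK 293T cells treated 16 hr at 37C/5% CO2 with compounds; medium contained 2% charcoal-stripped FBS.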

[19] = qHTS assay to identify small molecule agonists of the progesterone receptor (PR) signaling pathway - cell viability counter screen (AID 1346799; calls by dose curve; further: nearly all actives have a fitted effect of over 45% in size; further: potency means the concentration at half of the fitted maximal effect)
Procedure, shortened: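 In parallel with the beta-lactamase readout, cytotoxicity toward PR-UAS-bla HEK293T cells was measured by CellTiter-Glo luminescence following 16 hr compound incubation in 2% charcoal-stripped FBS medium.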

[20] = biological target: Estrogen receptor beta (Homo sapiens) (UniProt Q92731); assay: qHTS assay to identify small molecule antagonists of the estrogen receptor beta (ER-beta) signaling pathway (AID 1259378; active means well fitted inhibition curve with a large enough effect in the signal ratio in the repeat runs, not every such curve was filed as active; the % refers to the signal ratio)
Procedure, shortened: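 Antagonist mode: compounds added to beta-lactamase reporter HEK293T ER-beta-UAS cells stimulated with E2 (1nM final), 16 hr at 37C. LiveBLAzer B/G FRET substrate, 2 hours room temperature, fluorescence read-out.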

Sequence of Estrogen receptor beta (Homo sapiens) (Q92731 whole entry, looked up): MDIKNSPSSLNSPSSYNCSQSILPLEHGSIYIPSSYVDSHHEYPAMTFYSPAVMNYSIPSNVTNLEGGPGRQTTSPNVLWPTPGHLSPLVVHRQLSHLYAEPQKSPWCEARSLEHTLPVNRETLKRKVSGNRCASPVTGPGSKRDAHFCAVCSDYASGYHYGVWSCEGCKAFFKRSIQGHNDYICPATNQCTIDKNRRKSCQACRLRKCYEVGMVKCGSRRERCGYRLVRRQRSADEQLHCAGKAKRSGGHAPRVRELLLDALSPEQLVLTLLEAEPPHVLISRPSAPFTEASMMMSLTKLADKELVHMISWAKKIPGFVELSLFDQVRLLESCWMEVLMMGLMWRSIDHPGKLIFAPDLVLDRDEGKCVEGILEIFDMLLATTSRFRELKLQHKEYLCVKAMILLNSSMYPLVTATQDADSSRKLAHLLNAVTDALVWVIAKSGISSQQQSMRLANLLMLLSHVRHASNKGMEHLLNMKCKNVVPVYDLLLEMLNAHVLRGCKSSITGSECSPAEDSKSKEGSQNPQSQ
Sequence of Thyrotropin-releasing hormone receptor (Homo sapiens) (P34981 whole entry, looked up): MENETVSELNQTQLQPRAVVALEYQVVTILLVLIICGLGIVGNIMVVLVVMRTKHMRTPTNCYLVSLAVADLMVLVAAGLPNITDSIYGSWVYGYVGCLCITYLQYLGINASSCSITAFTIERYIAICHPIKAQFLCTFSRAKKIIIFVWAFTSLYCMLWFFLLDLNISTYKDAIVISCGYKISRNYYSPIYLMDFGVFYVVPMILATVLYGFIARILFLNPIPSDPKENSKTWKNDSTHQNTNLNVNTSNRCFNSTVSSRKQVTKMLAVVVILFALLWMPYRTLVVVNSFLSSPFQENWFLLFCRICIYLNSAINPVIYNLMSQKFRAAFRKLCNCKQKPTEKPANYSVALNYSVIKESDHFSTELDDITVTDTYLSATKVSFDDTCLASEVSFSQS
Sequence of Thyrotropin receptor (Homo sapiens) (P16473 whole entry, looked up): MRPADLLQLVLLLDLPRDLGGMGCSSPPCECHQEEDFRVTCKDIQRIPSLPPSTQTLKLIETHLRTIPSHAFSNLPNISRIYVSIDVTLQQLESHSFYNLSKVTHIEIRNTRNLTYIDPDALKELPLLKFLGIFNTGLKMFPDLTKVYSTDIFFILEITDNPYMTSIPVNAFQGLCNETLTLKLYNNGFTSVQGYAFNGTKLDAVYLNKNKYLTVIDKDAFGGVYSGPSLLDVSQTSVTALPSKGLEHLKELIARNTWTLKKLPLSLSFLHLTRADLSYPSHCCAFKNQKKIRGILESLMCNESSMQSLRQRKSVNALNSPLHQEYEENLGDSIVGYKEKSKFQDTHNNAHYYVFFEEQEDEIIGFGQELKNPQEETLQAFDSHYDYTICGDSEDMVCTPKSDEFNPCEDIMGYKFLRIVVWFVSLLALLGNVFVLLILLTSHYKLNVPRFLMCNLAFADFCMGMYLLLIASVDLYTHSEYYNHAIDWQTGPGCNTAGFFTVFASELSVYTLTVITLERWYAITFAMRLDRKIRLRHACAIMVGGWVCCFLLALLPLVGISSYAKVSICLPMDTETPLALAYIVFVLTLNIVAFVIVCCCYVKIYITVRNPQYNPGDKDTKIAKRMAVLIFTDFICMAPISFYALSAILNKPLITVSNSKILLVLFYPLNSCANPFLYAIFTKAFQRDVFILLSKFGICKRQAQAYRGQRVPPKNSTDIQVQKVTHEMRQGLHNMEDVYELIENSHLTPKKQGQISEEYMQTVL
Sequence of Progesterone receptor (Homo sapiens) (P06401 whole entry, looked up): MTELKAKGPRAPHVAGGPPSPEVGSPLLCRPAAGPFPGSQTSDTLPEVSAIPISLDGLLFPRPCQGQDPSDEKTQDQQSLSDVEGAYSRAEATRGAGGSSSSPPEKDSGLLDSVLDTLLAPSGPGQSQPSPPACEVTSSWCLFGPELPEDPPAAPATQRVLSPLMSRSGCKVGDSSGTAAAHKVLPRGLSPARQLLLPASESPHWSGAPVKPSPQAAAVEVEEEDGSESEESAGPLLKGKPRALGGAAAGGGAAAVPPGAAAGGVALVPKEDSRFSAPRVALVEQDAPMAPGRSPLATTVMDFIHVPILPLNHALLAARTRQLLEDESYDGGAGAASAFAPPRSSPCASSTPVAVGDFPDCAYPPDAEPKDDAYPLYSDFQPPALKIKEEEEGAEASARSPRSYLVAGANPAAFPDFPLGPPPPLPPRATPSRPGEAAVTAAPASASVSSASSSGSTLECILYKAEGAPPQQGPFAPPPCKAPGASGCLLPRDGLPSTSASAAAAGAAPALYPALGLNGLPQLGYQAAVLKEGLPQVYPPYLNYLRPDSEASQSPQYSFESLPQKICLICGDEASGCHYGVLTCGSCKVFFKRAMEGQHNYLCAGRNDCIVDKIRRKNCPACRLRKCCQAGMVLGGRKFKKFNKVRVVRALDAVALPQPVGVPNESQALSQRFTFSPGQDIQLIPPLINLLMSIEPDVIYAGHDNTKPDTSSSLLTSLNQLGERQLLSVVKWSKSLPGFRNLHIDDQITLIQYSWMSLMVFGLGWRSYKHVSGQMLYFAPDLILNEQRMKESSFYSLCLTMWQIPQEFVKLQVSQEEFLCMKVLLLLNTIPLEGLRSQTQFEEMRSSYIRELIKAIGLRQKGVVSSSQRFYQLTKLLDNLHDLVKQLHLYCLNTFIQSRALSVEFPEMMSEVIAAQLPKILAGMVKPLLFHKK
Sequence of Estrogen receptor (Homo sapiens) (P03372 whole entry, looked up): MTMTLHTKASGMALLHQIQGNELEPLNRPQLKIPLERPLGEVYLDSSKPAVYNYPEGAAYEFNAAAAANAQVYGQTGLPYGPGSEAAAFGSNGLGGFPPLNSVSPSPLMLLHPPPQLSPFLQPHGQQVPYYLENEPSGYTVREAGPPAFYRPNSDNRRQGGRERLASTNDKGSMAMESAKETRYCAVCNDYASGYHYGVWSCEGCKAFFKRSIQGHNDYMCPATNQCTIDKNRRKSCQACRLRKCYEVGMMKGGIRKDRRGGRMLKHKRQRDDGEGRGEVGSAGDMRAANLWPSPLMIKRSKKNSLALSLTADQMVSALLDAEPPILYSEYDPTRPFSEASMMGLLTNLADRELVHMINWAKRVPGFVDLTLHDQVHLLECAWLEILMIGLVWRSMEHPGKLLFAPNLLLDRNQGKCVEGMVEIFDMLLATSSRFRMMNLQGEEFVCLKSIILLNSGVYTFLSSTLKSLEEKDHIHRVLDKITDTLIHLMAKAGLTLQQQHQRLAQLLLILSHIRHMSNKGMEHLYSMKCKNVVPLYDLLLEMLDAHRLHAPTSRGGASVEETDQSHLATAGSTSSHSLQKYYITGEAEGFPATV
Sequence of Androgen receptor (Homo sapiens) (P10275 whole entry, looked up): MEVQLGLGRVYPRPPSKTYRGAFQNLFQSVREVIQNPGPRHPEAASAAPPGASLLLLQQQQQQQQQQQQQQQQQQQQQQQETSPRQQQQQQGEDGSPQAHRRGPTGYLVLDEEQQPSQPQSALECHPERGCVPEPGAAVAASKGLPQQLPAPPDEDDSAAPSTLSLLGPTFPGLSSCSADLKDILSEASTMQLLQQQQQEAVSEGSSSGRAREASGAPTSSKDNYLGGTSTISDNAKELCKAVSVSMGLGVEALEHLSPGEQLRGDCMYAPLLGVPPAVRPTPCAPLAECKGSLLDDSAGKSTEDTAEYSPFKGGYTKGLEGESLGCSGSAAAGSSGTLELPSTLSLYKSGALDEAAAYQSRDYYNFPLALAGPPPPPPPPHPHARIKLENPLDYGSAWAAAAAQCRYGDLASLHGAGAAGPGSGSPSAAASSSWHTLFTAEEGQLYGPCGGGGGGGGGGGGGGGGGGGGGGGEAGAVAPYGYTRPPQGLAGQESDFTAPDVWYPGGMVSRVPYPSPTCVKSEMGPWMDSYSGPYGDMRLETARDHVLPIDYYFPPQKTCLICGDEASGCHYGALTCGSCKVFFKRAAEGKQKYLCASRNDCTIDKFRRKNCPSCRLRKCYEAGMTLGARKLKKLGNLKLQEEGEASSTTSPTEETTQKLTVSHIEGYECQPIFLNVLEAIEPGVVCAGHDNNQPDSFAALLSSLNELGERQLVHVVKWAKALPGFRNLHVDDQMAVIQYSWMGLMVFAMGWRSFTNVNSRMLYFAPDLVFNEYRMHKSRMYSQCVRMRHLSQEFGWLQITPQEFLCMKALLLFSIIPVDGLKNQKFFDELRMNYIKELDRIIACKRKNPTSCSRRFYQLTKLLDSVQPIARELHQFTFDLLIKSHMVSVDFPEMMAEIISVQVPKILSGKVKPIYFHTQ

| Compound | Potency [1] | Potency [2] | Potency [3] | Potency [4] | Potency [5] | outcome [6] | outcome [7] | outcome [8] | outcome [9] | Potency [10] | Potency [11] | Potency [12] | outcome [13] | outcome [14] | outcome [15] | outcome [16] | Potency [17] | Potency [18] | Potency [19] | Potency [20] |
| --- | --- | --- | --- | --- | --- | --- | --- | --- | --- | --- | --- | --- | --- | --- | --- | --- | --- | --- | --- | --- |
| Cc1ccc(-c2ncc(Cl)cc2-c2ccc(S(C)(=O)=O)cc2)cn1 | inactive | inactive | inactive | inactive | inactive | inactive | inactive | inactive | inactive | inactive | inactive | inactive | inactive | inactive | inactive | inactive | inactive | – | – | – |
| O=C(O)c1cn(C2CC2)c2cc(N3CCNCC3)c(F)cc2c1=O | inactive | inactive | inactive | inactive | – | inactive | inactive | inactive | inactive | inactive | inactive | inactive | inactive | inactive | inactive | – | – | inactive | inactive | – |
| CCN(C=O)CC | inactive | inactive | inactive | – | – | inactive | – | inactive | inactive | inactive | – | – | inactive | inactive | inactive | inactive | inactive | – | 49.8 µM (active) | inactive |
| CCOCC(C)O (centres undefined) | inactive | inactive | inactive | inactive | – | inactive | inactive | inactive | inactive | inactive | inactive | inactive | inactive | inactive | inactive | inactive | inactive | inactive | inactive | – |
| CCCCCCC1CCC(=O)O1 (centres undefined) | inactive | inactive | inactive | inactive | – | inactive | inactive | inactive | inactive | inactive | inactive | inactive | inactive | inactive | inactive | inactive | inactive | inactive | inactive | – |
| CC(C)(C)c1ccc(-c2ccc(C(C)(C)C)cc2)cc1 | inactive | inactive | inactive | inactive | inactive | inactive | inactive | inactive | inactive | inactive | inactive | inactive | inactive | inactive | inactive | inactive | inactive | inactive | – | – |
| CCCCCC(=O)OCCc1ccccc1 | inactive | inactive | – | inactive | – | inactive | inactive | inactive | – | inactive | inactive | inactive | inactive | inactive | inactive | inactive | inactive | inactive | inactive | inactive |
| CC(C#N)(CCC(=O)O)N=NC(C)(C#N)CCC(=O)O (centres undefined) | inactive | inactive | inactive | inactive | – | inactive | – | inactive | inactive | inactive | inactive | inactive | inactive | inactive | inactive | inactive | inactive | inactive | inactive | – |
| C[C@H]1[C@H](NC(=O)/C(=N/OC(C)(C)C(=O)O)c2csc(N)n2)C(=O)N1S(=O)(=O)O (stereo in doubt) | inactive | inactive | – | inactive | – | inactive | – | inactive | inactive | inactive | inactive | inactive | – | inactive | inactive | – | – | inactive | inactive | inactive |
| CCOC(=O)c1ccccc1 | inactive | inactive | inactive | – | – | inactive | inactive | – | – | inactive | inactive | inactive | inactive | inactive | inactive | inactive | inactive | inactive | – | inactive |
| CC1=CC(=O)[C@H]2C[C@@H]1C2(C)C | inactive | inactive | inactive | inactive | – | inactive | inactive | – | – | inactive | inactive | inactive | inactive | inactive | inactive | inactive | inactive | inactive | – | – |
| [K+] | inactive | inactive | inactive | inactive | – | inactive | inactive | inactive | inactive | inactive | inactive | inactive | inactive | – | inactive | inactive | inactive | inactive | inactive | – |
| C1CCC2(CCCCO2)OC1 | inactive | inactive | inactive | inactive | – | inactive | inactive | inactive | inactive | inactive | inactive | inactive | inactive | inactive | inactive | inactive | inactive | inactive | inactive | – |
| CCCCOCCOC(=O)CCCCCCCCC(=O)OCCOCCCC | 30.6 µM (active) | inactive | inactive | inactive | – | inactive | – | inactive | inactive | inactive | inactive | inactive | inactive | – | inactive | inactive | inactive | inactive | – | – |
| CCC(=O)OCc1ccccc1 | inactive | inactive | inactive | – | – | inactive | – | inactive | inactive | inactive | inactive | inactive | inactive | inactive | inactive | inactive | inactive | inactive | inactive | inactive |
| CCCCc1nc(Cl)c(CO)n1Cc1ccc(-c2ccccc2-c2nn[nH]n2)cc1 | 0.596 µM (active) | inactive | – | inactive | – | inactive | – | – | – | inactive | inactive | inactive | inactive | inactive | inactive | – | – | inactive | – | inactive |
| CCOC(=O)CCC(=O)OCC | inactive | inactive | inactive | inactive | – | inactive | inactive | inactive | inactive | inactive | – | inactive | inactive | inactive | inactive | inactive | inactive | – | inactive | – |
